Test results as given in ChEMBL document CHEMBL3433997, “St. Jude Leishmania screening dataset” (2016).

Assays:
Format in all cases: functional
[1] = target: Solute carrier family 2, facilitated glucose transporter member 1 (Homo sapiens) (UniProt P11166); experiment: ST_JUDE_LEISH: Cytotoxicity at 2uM final concentration against transgenic Leishmania Mexicana promastigotes LmGLUT1 that are glucose transport deficient and complemented with the human glucose transporter GLUT1. Activity is measured by DNA content using SYBR green in vitro
Chain of Solute carrier family 2, facilitated glucose transporter member 1 (Homo sapiens) (P11166 whole entry): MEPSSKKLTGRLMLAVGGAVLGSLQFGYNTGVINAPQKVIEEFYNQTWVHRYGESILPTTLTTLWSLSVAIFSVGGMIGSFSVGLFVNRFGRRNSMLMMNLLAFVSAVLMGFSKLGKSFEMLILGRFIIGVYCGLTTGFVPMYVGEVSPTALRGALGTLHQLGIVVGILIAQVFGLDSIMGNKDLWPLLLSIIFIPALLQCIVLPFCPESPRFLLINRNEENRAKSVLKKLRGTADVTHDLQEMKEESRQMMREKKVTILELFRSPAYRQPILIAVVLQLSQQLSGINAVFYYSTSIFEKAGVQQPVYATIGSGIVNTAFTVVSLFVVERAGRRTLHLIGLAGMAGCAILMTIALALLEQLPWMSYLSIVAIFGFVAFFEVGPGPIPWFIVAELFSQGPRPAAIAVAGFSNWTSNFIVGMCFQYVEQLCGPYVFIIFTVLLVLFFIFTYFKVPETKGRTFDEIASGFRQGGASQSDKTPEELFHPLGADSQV

[2] = target: Hexose transporter 1 (Plasmodium falciparum) (UniProt O97467); experiment: ST_JUDE_LEISH: Cytotoxicity at 2uM final concentration against transgenic Leishmania Mexicana promastigotes LmPfHT that are glucose transport deficient and complemented with the Plasmodium falciparum hexose transporter. Activity is measured by DNA content using SYBR green in vitro
[3] = target: Glucose transporter (Leishmania mexicana) (UniProt O61059); experiment: ST_JUDE_LEISH: Cytotoxicity at 2uM final concentration against transgenic Leishmania Mexicana promastigotes LmGT2 that are glucose transport deficient and complemented with the L. Mexicana glucose transporter 2. Activity is measured by DNA content using SYBR green in vitro

Structure (SMILES): CC(C)NCC(=O)Nc1cccc(C(=O)Nc2cccc(C(F)(F)F)c2)c1
- inhibition [1]: 4.13%
- inhibition [2]: 2.76%
- inhibition [3]: -1.8%

Structure (SMILES): CCn1ccc2c(N3CCCCS3(=O)=O)cc(C(=O)N[C@@H](Cc3ccccc3)[C@H](O)CNC(C)(C)c3cccc(C(F)(F)F)c3)cc21
- inhibition [1]: 0.44%
- inhibition [2]: -1.1%
- inhibition [3]: -1.56%

Structure (SMILES): COc1cc(-c2nc(-c3ccncc3)c(-c3ccc4c(c3)CCC4=NO)[nH]2)ccc1OCCN1CCCCC1
- inhibition [1]: -5.14%
- inhibition [2]: 1.57%
- inhibition [3]: 2.76%

Structure (SMILES): CN1CCC(C(=O)Nc2cccc(-c3ccc(-c4nc5cc(F)ccc5[nH]4)cc3)c2)CC1
- inhibition [1]: 8.64%
- inhibition [2]: 10.3%
- inhibition [3]: 9.64%

Structure (SMILES): c1ccc(Oc2ccc(Nc3ccnc4cc(-c5cccc(CNCCN6CCOCC6)c5)ccc34)cc2)cc1
- inhibition [1]: -0.34%
- inhibition [2]: -0.08%
- inhibition [3]: 1.68%
